Experimental data: PubChem BioAssay AID493231 (Broad Institute, 2011)
Measured potencies and affinities stand elsewhere. Calls of active or inactive are those of the source. How the calls were made is not given here.

target: Acyl-homoserine lactone acylase PvdQ (Pseudomonas aeruginosa (strain ATCC 15692 / DSM 22644 / CIP 104116 / JCM 14847 / LMG 12228 / 1C / PRS 101 / PAO1)) (UniProt Q9I194); experiment: PvdQ acylase enzyme activity blockers – biochemical, fluorescence, plate reader and imaging, cherry-picks, dose response (AID 493231); conditions: purified PvdQ acylase, fluorogenic substrate; series mostly up to 10 µM; activity change, negative = inhibition: at the top concentration;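 further: 0% = neutral control wells and -100% = reference inhibitor wells; more negative values mean stronger inhibition of the acylase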
Sequence (Q9I194 whole entry, looked up): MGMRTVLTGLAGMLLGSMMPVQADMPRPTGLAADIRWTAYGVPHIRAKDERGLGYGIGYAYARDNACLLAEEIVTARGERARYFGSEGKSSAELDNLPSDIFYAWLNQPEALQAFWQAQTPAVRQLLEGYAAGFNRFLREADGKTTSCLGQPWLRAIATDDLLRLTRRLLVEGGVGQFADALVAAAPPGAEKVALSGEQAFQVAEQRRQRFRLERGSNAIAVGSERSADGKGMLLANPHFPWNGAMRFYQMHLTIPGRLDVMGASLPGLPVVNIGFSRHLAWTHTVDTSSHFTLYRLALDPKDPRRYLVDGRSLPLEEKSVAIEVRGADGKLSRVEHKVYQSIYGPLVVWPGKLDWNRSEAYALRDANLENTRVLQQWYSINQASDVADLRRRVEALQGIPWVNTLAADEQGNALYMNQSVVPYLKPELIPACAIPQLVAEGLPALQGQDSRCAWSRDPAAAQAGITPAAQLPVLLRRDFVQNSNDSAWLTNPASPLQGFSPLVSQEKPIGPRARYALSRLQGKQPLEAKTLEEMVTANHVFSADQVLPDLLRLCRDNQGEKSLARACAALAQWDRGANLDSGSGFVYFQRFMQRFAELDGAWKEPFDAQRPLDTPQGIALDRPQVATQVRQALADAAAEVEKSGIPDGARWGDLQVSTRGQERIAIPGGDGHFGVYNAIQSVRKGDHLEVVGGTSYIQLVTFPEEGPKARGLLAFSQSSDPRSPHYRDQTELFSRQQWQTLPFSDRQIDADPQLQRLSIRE

Activity change, negative = inhibition, inactive:
CN(C(=O)CCn1c(=S)oc2ccccc21)c1ccc(F)cc1 9.4 unspecified
COc1ccc(-c2cn3cc(C)ccc3n2)cc1F -2.17 unspecified
COc1ccc(Cl)cc1C(=O)Nc1ccc(N(C)C(C)=O)cc1 8.04 unspecified
COc1ccc(S(=O)(=O)NCCc2ccccc2)c2cccnc12 15 unspecified
Cc1cc(C)nc(NS(=O)(=O)c2ccc(NC(=O)c3ccc(N4C(=O)CCC4=O)cc3)cc2)n1 3.67 unspecified
CCCCNc1c(C(=O)OCC)c(=O)[nH]c2ccccc12 3.06 unspecified
COC(=O)c1ccc(-c2nc3ccccc3[nH]2)cc1 -13.8 unspecified
Cc1cccc(NCc2ccccc2O)n1 10.3 unspecified
O=C(/C=C/c1cccs1)Nc1ccncc1 -7.98 unspecified
O=C(Cc1cccc(NC(=O)C2CCN(C(=O)C3CCCCC3)CC2)c1)Nc1cccc(C(=O)N2CCCCC2)c1 -5.7 unspecified
Cc1ccc(-c2nc(CN(C)Cc3cccc4cnccc34)c(C)o2)s1 -7.83 unspecified
CCOC(=O)CSc1nnc(-c2ccc(S(=O)(=O)N3CCC(C)CC3)cc2)o1 8.29 unspecified
C/C(CCC1CC(C)OC1=O)=N/Nc1nc(-c2ccccc2)cs1 (stereo not given) 9.21 unspecified
O=[N+]([O-])c1ccc2c(c1)Cc1cc(F)ccc1-2 -4.84 unspecified
C=CCNC(=S)NNC(=O)C(CC(C)C)CC(C)O (stereo not given) 3.85 unspecified
Cc1ncc(CN2CCN(Cc3ccc(F)cc3)C(CCO)C2)s1 (stereo not given) 10.5 unspecified
Cc1ccc(S(=O)(=O)N(CC(=O)N2CCC(C)CC2)c2ccccc2)cc1 2.52 unspecified
N#C/C(=C\c1ccc([N+](=O)[O-])cc1)c1ccccn1 -1.17 unspecified
CN(c1ccc(C(=O)NC2CC3CCC2C3)cc1)S(C)(=O)=O (stereo not given) 0.643 unspecified
CC(=O)c1ccc(NC(=S)N2CCCC(CO)C2)cc1 (stereo not given) 10.3 unspecified
Cc1cc(C)cc(NC(=O)C(OC(=O)c2cccs2)c2ccccc2)c1 (stereo not given) -99.4 unspecified
COc1ccccc1CNS(=O)(=O)CCNCCc1ccccc1 -100 unspecified
NS(=O)(=O)c1ccc(N2CCOCC2)c(C(=O)NCc2cccs2)c1 -10.9 unspecified
CS(=O)(=O)N1CCN(C(=O)Nc2ccccc2)CC1 -6.79 unspecified
CS(=O)(=O)c1ccc2sc(NC(=O)c3cc4ccccc4o3)nc2c1 4.5 unspecified
Cc1cccc2c(=O)cc(C)n(Cc3ccccc3)c12 -1.24 unspecified
Cc1ccc(OCCn2cc(/C(N)=N/O)c3ccccc32)cc1C 27 unspecified
S=C(NCc1ccc2c(c1)OCO2)Nc1ccc2nsnc2c1 10.7 unspecified
CCn1c(Cc2ccccc2)nnc1SCC(=O)Nc1ccccc1 4.67 unspecified
NC(=O)c1cc(Sc2ccccc2)nc2ccccc12 9.91 unspecified
Cc1cc(=O)n2nc(N3CCCC(C(=O)N4CCOCC4)C3)sc2n1 (stereo not given) -2.15 unspecified
N#Cc1cc([N+](=O)[O-])ccc1Oc1cccc(/C=N/NC(=O)c2ccc(Cl)cc2)c1 -3.43 unspecified
NC(=O)c1ccc(NC(=O)COC(=O)c2n[nH]c3ccccc23)cc1 5.19 unspecified
COC(=O)c1ccccc1NC(=O)CN1CCC(NC(=O)c2ccc(C)cc2)CC1 5.52 unspecified
C=CCn1c(=O)/c(=C/c2ccc(C)o2)s/c1=C(/C#N)C(=O)c1ccccc1 8.18 unspecified
